Data from the supplement of paper PMC10127200.
Where a name gives a salt, the structure may show the parent alone.

Assays:
Test in all cases: Euclidean distance of Cell Painting phenotypic profile (signed KS, 77 features) to DMSO centroid (dimensionless distance); 5 or 10 uM (library dependent); higher = stronger phenotypic change vs DMSO (phenoactivity)
Conditions in all cases: 48 h
786-O = test system: 786-O
Procedure, shortened: (§1)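 Five cancer lines and a healthy fibroblast line received library compounds at 10 or 5 uM (library-dependent, 0.1% DMSO final) for 48 h. Stained cells were imaged confocally at 20X (9 fields/well). Harmony extracted 77 features, each scored as a signed Kolmogorov-Smirnov statistic against same-plate vehicle wells. Profiles were plate-position corrected, correlation-weighted and replicate-averaged at the top dose. Phenoactivity is the Euclidean distance from each profile to the median vehicle profile.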

A549 = test system: A549
Procedure, shortened: as §1

DU145 = test system: DU145
Procedure, shortened: as §1

FB = test system: FB
Procedure, shortened: as §1

HEPG2 = test system: HEPG2
Procedure, shortened: as §1

OVCAR4 = test system: OVCAR4
Procedure, shortened: as §1

SMILES	Euclidean distance (786-O)	Euclidean distance (A549)	Euclidean distance (DU145)	Euclidean distance (FB)	Euclidean distance (HEPG2)	Euclidean distance (OVCAR4)
C=CCN1CCCC1CNC(=O)c1cc2nn[nH]c2cc1OC (configuration not stated) [Alizapride HCl]	0.796	1.43	1.04	1.13	1.28	0.984
OC[C@@H](O)[C@@H](O[C@@H]1O[C@H](CO)[C@H](O)[C@H](O)[C@H]1O)[C@H](O)[C@@H](O)CO [Lactitol]	0.637	0.843	0.537	0.733	0.29	1.17
CCCCCCCCCCCC1=C(O)C(=O)C=C(O)C1=O [Embelin]	1.85	1.18	1.4	1.6	1.16	1.88
O=C(O)Cc1ccccc1Nc1c(Cl)cccc1Cl [Diclofenac Sodium]	1.2	0.988	0.729	1.14	0.995	0.677
C[C@H]1c2cccc(O)c2C(=O)C2=C(O)[C@]3(O)C(=O)C(C(N)=O)=C(O)[C@@H](N(C)C)[C@@H]3[C@@H](O)[C@@H]21 [Doxycycline]	1.5	1.3	0.845	0.954	0.564	1.67
CN(C)CCOC(=O)C(c1ccccc1)C1(O)CCCC1 (configuration not stated) [Cyclopentolate Hydrochloride]	1.16	0.28	0.841	1.15	0.601	1.57
OC(CNCC(O)C1CCc2cc(F)ccc2O1)C1CCc2cc(F)ccc2O1 (configuration not stated) [Nebivolol]	1.39	1.67	0.832	1.65	2.26	1.58
CCC[C@@H]1C[C@@H](C(=O)N[C@@H]([C@H]2O[C@H](SC)[C@H](O)[C@@H](O)[C@H]2O)[C@H](C)Cl)N(C)C1 [Clindamycin HCl]	1.06	0.576	0.99	0.761	0.82	0.755
Nc1cc(Cl)c(N=C2NCCN2)c(Cl)c1 [Apraclonidine HCl]	0.986	1.57	0.828	1.25	0.638	2
CN(C)[C@@H]1C(O)=C(C(N)=O)C(=O)[C@@]2(O)C(O)=C3C(=O)c4c(O)ccc(Cl)c4[C@@H](O)[C@H]3C[C@@H]12 [Demeclocycline HCl]	0.985	0.836	0.951	1.05	0.887	1.53
N=C(N)NCCN1CCCCCCC1 [Guanethidine Monosulfate]	1.05	1.78	0.775	1.38	0.975	1.68
CCNC(=O)CC[C@H](N)C(=O)O [L-Theanine]	1.64	1.8	1.57	2.05	1.4	2.17
CCOC(=O)C1=C(C)NC(C)=C(C(=O)OC)C1c1cccc([N+](=O)[O-])c1 (configuration not stated) [Nitrendipine]	1	0.871	0.908	1.33	0.709	0.934
COc1ccccc1N1CCN(CC(O)COc2cccc3ccccc23)CC1 (configuration not stated) [Naftopidil]	1.4	1.01	0.795	1.01	0.934	0.99
O=C(O)[C@@H](S)[C@@H](S)C(=O)O [Succimer]	1.49	1.41	1.53	1.35	0.53	1.55
Nc1nccc(Oc2ccc(NC(=O)c3c[nH]cc(-c4ccc(F)cc4)c3=O)cc2F)c1Cl	1.57	1.17	1.56	1.94	1.17	1.62
O=C(NCCCNc1nc(Nc2cccc(NC(=O)N3CCCC3)c2)ncc1I)c1cccs1	2.35	4.29	3.26	3.8	2.12	4.44
COc1cc2c(cc1-c1c(C)noc1C)ncc1[nH]c(=O)n([C@H](C)c3ccccn3)c12	2.62	2.24	1.84	3.75	1.77	2.03
O=c1oc2cc(O)ccc2s1 [Tioxolone]	1.49	0.671	0.857	0.922	2.64	1.29
COc1ccnc2[nH]cc(C(=O)C(=O)N3CCN(C(=O)c4ccccc4)C[C@H]3C)c12	0.998	1.1	0.533	0.737	0.554	1.47
CC(=O)OCC(=O)[C@@]1(O)CC[C@H]2[C@@H]3CCC4=CC(=O)CC[C@]4(C)[C@H]3C(=O)C[C@@]21C [Cortisone acetate]	1.03	0.746	1.1	1.06	0.755	1.67
Fc1ccc([C@@H]2CCNC[C@H]2COc2ccc3c(c2)OCO3)cc1 [Paroxetine mesylate]	1.64	1.28	1.89	1.62	2.59	1.52
CC1(C)CCC(C)(C)c2cc(NC(=O)c3ccc(C(=O)O)cc3)ccc21 [Tamibarotene]	1.13	1.55	1.77	3	0.884	1.24
C[C@@H](O[C@H]1OCCN(Cc2nn(P(=O)(O)O)c(=O)[nH]2)[C@H]1c1ccc(F)cc1)c1cc(C(F)(F)F)cc(C(F)(F)F)c1 [Fosaprepitant dimeglumine salt]	1.86	1.37	1.18	1.21	1.4	0.995

SMILES	Euclidean distance (786-O)	Euclidean distance (A549)	Euclidean distance (DU145)	Euclidean distance (FB)	Euclidean distance (HEPG2)	Euclidean distance (OVCAR4)
CN1CCC(CNc2ccc3ncc(-c4cccc(OC(F)(F)F)c4)n3n2)CC1 [SGI-1776 free base]	2.39	3.26	1.73	3.26	4	1.54
Cc1ccc(NC(=O)C2(c3ccc4c(c3)OC(F)(F)O4)CC2)nc1-c1cccc(C(=O)O)c1 [VX-809 (Lumacaftor)]	1.11	0.637	1.55	0.88	0.294	1.02
COc1cc(/C=C/C(=O)CC(=O)/C=C/c2ccc(O)c(OC)c2)ccc1O [Curcumin]	1.77	2.12	1.22	3.06	2.02	1.2
C=CC(=O)Nc1cccc(Nc2nc(Nc3ccc(OCCOC)cc3)ncc2F)c1 [Spebrutinib (CC-292. AVL-292)]	2.73	3.75	3.51	3.98	3.25	2.96
CCc1nc(-c2cccc(C)c2)c(-c2ccnc(NC(=O)c3ccccc3)c2)s1	1.58	0.983	1.46	1.37	1.19	1.34
CC(=O)OCC(=O)NCCCOc1cccc(CN2CCCCC2)c1 [Roxatidine Acetate HCl]	1.32	0.853	0.769	0.72	0.711	0.763
O=S1(=O)CCN(CN2CCS(=O)(=O)NC2)CN1 [Taurolidine]	1.32	0.797	0.913	1.04	0.654	1.46
CN(C)CCc1c[nH]c2ccc(CS(=O)(=O)N3CCCC3)cc12 [Almotriptan Malate]	1.05	0.798	0.545	1.14	1.78	1.51
NNC(=O)c1ccncc1 [Isoniazid]	1.4	1.36	0.961	1.16	0.573	0.885
COc1cc(Nc2ncc(F)c(Nc3ccc4c(n3)NC(=O)C(C)(C)O4)n2)cc(OC)c1OC [R406 (free base)]	2.36	3.53	3.18	2.76	1.99	2.41
O=C(O)CSc1nnc(Br)n1-c1ccc(C2CC2)c2ccccc12 [Lesinurad]	0.529	0.673	0.762	0.983	1.61	0.826
CN(C)CCC(c1ccccc1)c1ccccn1 (configuration not stated) [Pheniramine Maleate]	0.54	1.02	0.777	0.632	0.694	1.34
CCOC(N)=O [Urethane]	1.2	0.492	0.675	0.718	0.46	1.46
CCC(C(=O)O)c1ccc(N2Cc3ccccc3C2=O)cc1 (configuration not stated) [Indobufen]	0.947	0.717	1.19	1.01	0.618	1.31
CC(=O)OCC[N+](C)(C)C [Acetylcholine Chloride]	1.02	0.848	1.22	1	0.549	1.13
NC(=O)NO [Hydroxyurea]	1.25	0.771	1.13	0.703	0.79	1.18
Nc1nc(=O)n([C@@H]2CS[C@H](CO)O2)cc1F [Emtricitabine]	1.06	0.783	0.954	0.924	0.432	1.08
O=c1[nH]cc(F)c(=O)[nH]1 [Fluorouracil (5-Fluoracil. 5-FU)]	1.5	3.01	1.12	2.37	2.13	2.12
CNC(=O)c1ccc(-c2cnc3ncc(Cc4ccc5ncccc5c4)n3n2)cc1F	1.36	0.853	0.871	0.899	0.745	0.726
CC1(C)S[C@@H]2[C@H](NC(=O)COc3ccccc3)C(=O)N2[C@H]1C(=O)O [Penicillin V potassium salt]	1.25	1.22	1.35	0.767	0.481	1.67
O=C(OC(C(F)(F)F)C(F)(F)F)N1CCN(Cc2ccc(C(F)(F)F)cc2N2CCCC2)CC1	1.62	1.13	0.875	1.46	1.27	1.66
NC(=O)c1cnccn1 [Pyrazinamide]	1.07	1.35	0.786	1.14	1.95	1.13
O=C(NNc1nc2cc(F)ccc2n2cccc12)c1cnccn1	3.74	2.78	2.25	3.85	2.84	5.56
